Test results from PubChem BioAssay (EPA / NIEHS).
Several values for one entry are separate records, joined by “and”; a condition that tells them apart may be missing. Equal values may be shown once. Some compounds were tested as several samples or in several runs, with calls that do not always agree. Activity calls are given as the source filed them. Rule for the calls: active = hit-call score of the fitted dose curve at least 0.9, where 1 is the maximum; inactive = score below 0.9.

Experiments:
[1] = biological target: Paired box protein Pax-6 (Homo sapiens) (UniProt P26367); experiment: ATG_Pax6_CIS: Attagene CIS-FACTORIAL HepG2 Assay for human Paired Box 6 (PAX6) (AID 2282956); conditions: HepG2 CIS-FACTORIAL PAX6 reporter transcription, RNA readout; actives raise or lower the signal
Chain of Paired box protein Pax-6 (Homo sapiens) (P26367 whole entry, looked up): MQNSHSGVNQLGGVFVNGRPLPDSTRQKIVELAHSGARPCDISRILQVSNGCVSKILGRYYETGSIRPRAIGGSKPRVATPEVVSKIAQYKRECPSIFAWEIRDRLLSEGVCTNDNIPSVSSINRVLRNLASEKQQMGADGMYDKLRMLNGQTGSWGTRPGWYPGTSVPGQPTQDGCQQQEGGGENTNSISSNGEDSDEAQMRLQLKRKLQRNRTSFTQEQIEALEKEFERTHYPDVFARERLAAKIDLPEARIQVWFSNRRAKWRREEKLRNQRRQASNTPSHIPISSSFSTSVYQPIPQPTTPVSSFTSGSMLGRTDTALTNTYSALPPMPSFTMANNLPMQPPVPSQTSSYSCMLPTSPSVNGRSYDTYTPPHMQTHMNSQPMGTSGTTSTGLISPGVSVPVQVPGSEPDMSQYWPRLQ
In short: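 DMSO-referenced bidirectional fits of reporter mRNA fluorescence; HepG2 with transient cis-promoter MRTUs, 24 h post-dose, RT-PCR plus capillary electrophoresis detection.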

[2] = ATG_PXRE_CIS: Attagene CIS-FACTORIAL HepG2 Assay for human Pregnane X Receptor Element (PXRE) (AID 2282957); conditions: HepG2 Attagene CIS-FACTORIAL PXRE reporter, mRNA; actives raise or lower the signal
In short: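 Endogenous transcription factor activity in HepG2 was gauged through induction of reporter mRNA driven by a cis-regulating promoter element, sampled 24 h post-treatment. Activity was fitted in both directions against DMSO negative control.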

[3] = ATG_PPRE_CIS: Attagene CIS-FACTORIAL HepG2 Assay for human Peroxisome Proliferator-activated Response Element (PPRE) (AID 2282958); conditions: HepG2 PPRE cis-element reporter, Attagene transcription factor profiling; actives raise or lower the signal
In short: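 Measured endpoint: PPRE-controlled reporter mRNA, detected by RT-PCR and capillary electrophoresis fluorescence, from transiently transfected HepG2 cells 24 h after dosing. Curves fitted in both directions using DMSO baseline.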

[4] = ATG_RORE_CIS: Attagene CIS-FACTORIAL HepG2 Assay for human RAR-related Orphan Receptor Element (RORE) (AID 2282959); conditions: HepG2 Attagene cis-factorial RORE reporter, mRNA; actives raise or lower the signal
In short: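 Transiently transfected HepG2 reporter cells were treated 24 h. Reporter transcripts were detected by RT-PCR and capillary electrophoresis, with bidirectional fitting against DMSO.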

[5] = ATG_Sox_CIS: Attagene CIS-FACTORIAL HepG2 Assay for human SRY-box transcription factor (SOX) (AID 2282960); conditions: HepG2 Attagene cis-factorial SOX reporter, mRNA; actives raise or lower the signal
In short: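 Gain- or loss-of-signal endpoint, fitted bidirectionally with DMSO as negative control. Based on reporter mRNA from transfected HepG2 cells harvested 24 h post-treatment and quantified via RT-PCR and capillary electrophoresis.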

[6] = biological target: Transcription factor Sp1 (Homo sapiens) (UniProt P08047); experiment: ATG_Sp1_CIS: Attagene CIS-FACTORIAL HepG2 Assay for human Specificity Protein 1 (Sp1) (AID 2282961); conditions: HepG2 Sp1 cis-reporter transcription, actives raise or lower the signal
Chain of Transcription factor Sp1 (Homo sapiens) (P08047 whole entry, looked up, the tested form may be a part): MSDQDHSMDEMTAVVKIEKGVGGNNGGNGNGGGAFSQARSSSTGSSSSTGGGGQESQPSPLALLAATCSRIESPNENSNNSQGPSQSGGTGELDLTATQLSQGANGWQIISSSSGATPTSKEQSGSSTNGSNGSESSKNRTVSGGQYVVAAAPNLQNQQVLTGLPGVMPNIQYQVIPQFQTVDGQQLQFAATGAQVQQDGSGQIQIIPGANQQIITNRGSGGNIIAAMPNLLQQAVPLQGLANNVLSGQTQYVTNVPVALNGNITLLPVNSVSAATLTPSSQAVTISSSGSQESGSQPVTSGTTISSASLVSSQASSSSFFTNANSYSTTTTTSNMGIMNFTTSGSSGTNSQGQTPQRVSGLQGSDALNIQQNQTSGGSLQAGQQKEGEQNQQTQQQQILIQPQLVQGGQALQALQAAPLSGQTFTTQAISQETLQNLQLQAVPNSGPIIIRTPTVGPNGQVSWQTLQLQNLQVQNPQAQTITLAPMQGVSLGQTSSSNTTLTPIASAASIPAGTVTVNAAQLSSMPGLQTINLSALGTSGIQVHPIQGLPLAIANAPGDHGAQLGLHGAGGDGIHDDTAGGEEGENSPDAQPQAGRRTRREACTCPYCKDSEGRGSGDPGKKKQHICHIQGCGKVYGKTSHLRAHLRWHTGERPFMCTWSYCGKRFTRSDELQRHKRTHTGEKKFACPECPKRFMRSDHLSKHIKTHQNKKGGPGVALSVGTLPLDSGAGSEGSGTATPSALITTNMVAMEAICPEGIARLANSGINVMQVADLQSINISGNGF
In short: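 Endpoint reflects endogenous Sp1 transcriptional activity, not an exogenous fusion protein: HepG2 cells with transfected cis-regulated reporters, 24 h dosing, RT-PCR/capillary electrophoresis mRNA read-out, DMSO-normalised bidirectional fit.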

[7] = ATG_SREBP_CIS: Attagene CIS-FACTORIAL HepG2 Assay for human Sterol Regulatory Element Binding (SREBP) (AID 2282962); conditions: HepG2 Attagene cis-factorial SREBP reporter, mRNA; actives raise or lower the signal
In short: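 In this cis-format assay, HepG2 liver cells express reporters controlled by promoter elements responsive to native transcription factors. Exposure lasts 24 h; reporter mRNA fluorescence from capillary electrophoresis gives the signal, fitted bidirectionally against DMSO.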

[8] = biological target: Signal transducer and activator of transcription 3 (Homo sapiens) (UniProt P40763); experiment: ATG_STAT3_CIS: Attagene CIS-FACTORIAL HepG2 Assay for human Signal Transducer and Activator of Transcription 3 (STAT3) (AID 2282963); conditions: HepG2, Attagene cis-factorial STAT3 reporter transcription; actives raise or lower the signal
Chain of Signal transducer and activator of transcription 3 (Homo sapiens) (P40763 whole entry, looked up): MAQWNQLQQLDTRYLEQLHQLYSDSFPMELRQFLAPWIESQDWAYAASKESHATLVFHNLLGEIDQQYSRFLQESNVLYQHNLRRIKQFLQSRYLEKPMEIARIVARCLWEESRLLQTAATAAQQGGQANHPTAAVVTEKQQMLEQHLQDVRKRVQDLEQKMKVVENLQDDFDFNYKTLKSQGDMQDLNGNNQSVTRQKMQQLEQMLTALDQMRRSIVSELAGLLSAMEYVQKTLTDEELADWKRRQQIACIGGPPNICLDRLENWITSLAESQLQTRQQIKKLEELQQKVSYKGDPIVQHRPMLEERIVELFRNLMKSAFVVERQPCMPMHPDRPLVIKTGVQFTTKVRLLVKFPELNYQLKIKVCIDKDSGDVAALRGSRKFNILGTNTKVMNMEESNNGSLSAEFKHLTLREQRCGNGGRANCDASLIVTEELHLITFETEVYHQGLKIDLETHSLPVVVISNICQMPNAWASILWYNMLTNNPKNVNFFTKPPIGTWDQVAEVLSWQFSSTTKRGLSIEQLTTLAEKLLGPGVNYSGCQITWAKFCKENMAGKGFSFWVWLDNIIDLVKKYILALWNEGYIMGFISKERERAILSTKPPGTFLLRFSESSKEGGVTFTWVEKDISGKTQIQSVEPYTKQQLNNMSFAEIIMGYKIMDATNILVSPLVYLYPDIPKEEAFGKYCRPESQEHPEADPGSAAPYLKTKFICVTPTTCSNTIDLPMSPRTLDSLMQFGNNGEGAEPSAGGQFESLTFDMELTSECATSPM
In short: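 HepG2, MRTU-transfected, 24 h dosing. RNA → RT → PCR → FAM label → HpaI → CE. Bidirectional fit vs DMSO.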

[9] = ATG_TA_CIS: Attagene CIS-FACTORIAL HepG2 Assay for human TA Basal Promoter (AID 2282964); conditions: HepG2 Attagene CIS-factorial TA basal promoter reporter; actives raise or lower the signal
In short: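 Background internal-marker endpoint from a 52-component HepG2 cis-reporter panel. Cells treated 24 h; reporter transcripts quantified via RT-PCR and CE fluorescence against DMSO baseline.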

[10] = ATG_TCF_b_cat_CIS: Attagene CIS-FACTORIAL HepG2 Assay for human T-Cell-Factor with beta-catenin (TCF/b-cat) (AID 2282965); conditions: HepG2 TCF/beta-catenin cis-reporter transcription, actives raise or lower the signal
In short: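 Using capillary electrophoresis as the read-out, labelled reporter cDNA fragments from transiently transfected HepG2 were sized and quantified. Exposure lasted 24 hours; activity in either direction was referenced to DMSO.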

Measured: AC50

O=C(O)c1ccccc1C(=O)OCc1ccccc1
not listed: [10]
inactive: all other assays above

C[C@]12CC[C@@H]3c4ccc(O)cc4CC[C@H]3[C@@H]1CC[C@H]2O
inactive: [1] | [2] | [3] | [4] | [5] | [6] | [7] | [8] | [9]
active: [2] 7.87 µM and 6.41 µM and 4.84 µM | [7] 27.6 µM

CCCCCCCCN(C)CCCCCCCC
active: [2] 26.5 µM
not listed: [10]
inactive: all other assays above

CN(C)c1ccc(C(=C2C=CC(=[N+](C)C)C=C2)c2ccc(N(C)C)cc2)cc1
active: [2] 2.19 µM | [6] 1.69 µM | [9] 0.99 µM
not listed: [10]
inactive: all other assays above

CCCCCCCC[Si](OCC)(OCC)OCC
inactive: [1] | [3] | [4] | [5] | [6] | [7] | [8] | [9] | [10]
active: [2] 8.67 µM [middle of 4 runs] | [3] 62.9 µM and 70.5 µM | [5] 147 µM | [6] 159 µM | [7] 100 µM | [10] 68.9 µM and 100 µM

CC(C)(O)c1ccc(CNC(=O)c2cccnc2Oc2ccc3nonc3c2)cc1
active: [2] 7.65 µM | [7] 50.9 µM
not listed: [10]
inactive: all other assays above

COc1cccc([C@H](O)C2CCN(CCc3ccc(F)cc3)CC2)c1OC
active: [2] 25.8 µM
not listed: [10]
inactive: all other assays above

CCCCCCCCOC(=O)c1cc(O)c(O)c(O)c1
active: [2] 11.1 µM
not listed: [10]
inactive: all other assays above

Cc1cn([C@H]2C[C@H](N=[N+]=[N-])[C@@H](CO)O2)c(=O)[nH]c1=O
not listed: [10]
inactive: all other assays above

O=CCCCC=O
not listed: [10]
inactive: all other assays above

c1ccc2n[nH]nc2c1
inactive: all assays above

Cc1cccc2ccccc12
not listed: [10]
inactive: all other assays above

Cc1ccc(C(C)C)cc1
not listed: [10]
inactive: all other assays above

CC[C@@H]1C[C@H](N(Cc2cc(C(F)(F)F)cc(C(F)(F)F)c2)C(C)=O)c2cc(C(F)(F)F)ccc2N1C(=O)OC(C)C
active: [2] 0.0676 µM
inactive: all other assays above

CC(O)CC(C)(C)O (stereo unspecified)
inactive: [1] | [2] | [4] | [5] | [6] | [7] | [8] | [9]
active: [2] 37.5 µM

O=c1c(-c2ccc(O)cc2)coc2cc(O)cc(O)c12
active: [2] 27.9 µM | [3] 14.7 µM and 66.3 µM and 50 µM | [6] 58.4 µM and 80.7 µM | [7] 28.2 µM [middle of 4 runs]
inactive: [1] | [2] | [3] | [4] | [5] | [6] | [8] | [9]

CCCCOC(=O)c1ccc(O)cc1
active: [1] 81.5 µM | [2] 27 µM and 24.1 µM | [3] 63.3 µM and 65.9 µM and 24.9 µM | [4] 65 µM | [5] 100 µM | [7] 19.8 µM | [9] 79 µM
inactive: [1] | [2] | [3] | [4] | [5] | [6] | [7] | [8] | [9]

CCCCOC(=O)CC(CC(=O)OCCCC)(OC(C)=O)C(=O)OCCCC
active: [2] 1.18 µM and 705 nM | [4] 27.5 µM
inactive: [1] | [3] | [4] | [5] | [6] | [7] | [8] | [9] | [10]

COCC(C)OCC(C)OCC(C)O (stereo unspecified)
not listed: [10]
inactive: all other assays above

Cc1c2ccccc2c(C)c2c1ccc1ccccc12
active: [2] 2.42 µM | [4] 54.8 µM | [5] 52.4 µM | [6] 6.93 µM
not listed: [10]
inactive: all other assays above

CCCCCCCCOc1ccc(C(=O)c2ccccc2)c(O)c1
not listed: [10]
inactive: all other assays above

CCCC(=O)OCCC(C)C
inactive: all assays above

CN1C(=O)N(c2ccccc2Br)Cc2cnc(Nc3ccc4c(c3)OCC(CO)O4)nc21 (stereo unspecified)
active: [3] 2.65 µM | [4] 1.84 µM | [7] 21.1 µM | [9] 15.8 µM
not listed: [10]
inactive: all other assays above

CCCCCc1ccc(N)cc1
active: [2] 72.9 µM and 27.4 µM and 21.2 µM
inactive: [1] | [2] | [3] | [4] | [5] | [6] | [7] | [8] | [9]

c1ccc(C[n+]2cccc3ccccc32)cc1
not listed: [10]
inactive: all other assays above

CCCCCCCCCC(=O)O
active: [2] 27.4 µM | [7] 104 µM
inactive: [1] | [2] | [4] | [5] | [6] | [7] | [8] | [9] | [10]

CCCOC(=O)c1cc(O)c(O)c(O)c1
active: [3] 21 µM
not listed: [10]
inactive: all other assays above

CO[C@H]1/C=C/O[C@@]2(C)Oc3c(C)c(O)c4c(O)c(c(/C=N/N5CCN(C)CC5)c(O)c4c3C2=O)NC(=O)/C(C)=C\C=C\[C@H](C)[C@H](O)[C@@H](C)[C@@H](O)[C@@H](C)[C@H](OC(C)=O)[C@@H]1C
active: [2] 461 nM and 369 nM
not listed: [10]
inactive: all other assays above

CN(C)C(=O)C1(N2CCCCC2)CCN(CC[C@@]2(c3ccc(Cl)c(Cl)c3)CN(C(=O)c3ccccc3)CCO2)CC1
active: [2] 0.17 µM | [7] 0.436 µM
not listed: [10]
inactive: all other assays above

CCCCCCCCCCCO
not listed: [10]
inactive: all other assays above

Cc1oc2c(NC(=O)c3c(Cl)cccc3Cl)cccc2c1C(C)(C)O
inactive: [5] | [6] | [8]
active: [1] 85.7 µM | [2] 0.116 µM | [3] 71.8 µM | [4] 31.6 µM | [7] 6.28 µM | [9] 41.5 µM | [10] 25.4 µM

CC/C(=C(/CC)c1ccc(O)cc1)c1ccc(O)cc1
inactive: [1] | [5] | [6] | [7] | [8] | [9]
active: [1] 14.9 µM and 5.16 µM | [5] 11.1 µM | [6] 18.2 µM

COc1ccc2cc(S(=O)(=O)N[C@H](CC(=O)N[C@H](Cc3ccc(CN4[C@H](C)CCC[C@@H]4C)cc3)C(=O)N(C)C(C)C)c3ccc4c(c3)OCO4)ccc2c1
active: [7] 0.564 µM | [9] 11 µM | [10] 11.2 µM
inactive: all other assays above

CCCCCCCCCCCC[N+](C)(C)C
inactive: [1] | [2] | [3] | [4] | [5] | [6] | [8] | [9] | [10]
active: [2] 1.26 µM | [7] 26.1 µM and 25.6 µM

CC1=CC(=O)/C(=C(/C)O)C(=O)O1
not listed: [10]
inactive: all other assays above

O=C1CCC(C2CCCCC2)CC1
active: [1] 156 µM | [2] 10.4 µM [middle of 4 runs] | [6] 171 µM
inactive: [1] | [3] | [4] | [5] | [6] | [7] | [8] | [9] | [10]

Cc1cc2c(cc1C(F)(F)F)N(C(=O)Nc1ccc(Oc3cccnc3C)nc1)CC2
not listed: [10]
inactive: all other assays above
